# Screening data: PubChem BioAssay, several laboratories
# Shown are actives, neighbours in structure and some others; about 4.7% of the full set was active somewhere.
# tim10-1 inh: growth inhibitors of tim10-1 mutant yeast; AID 463190; hit rate 2.2% among 330,000; S. cerevisiae tim10-1 ts strain growth, BacTiter-Glo, 24 h; inhibition, % at 20 µM;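 active means inhibition of at least 40%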;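 further: mutant grown at 25 °C; 0% = DMSO wells with yeast and 100% = wells holding no yeast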
# PfHsp90 yeast 2: reduces growth (ATP signal) of yeast expressing P. falciparum Hsp90 | S. cerevisiae expressing PfHsp90, BacTiter-Glo ATP, 48 h; yeast lacking PDR1 and PDR3 efflux regulators | hit rate 0.32% among 310,000 | inhibition, % at 9.4 µM;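 active means every replicate shows inhibition above about 80%, whatever the replicate mean, limit read from the data; inconclusive means mean inhibition reaches the set limit but some replicate falls short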;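 further: 0% = DMSO neutral controls and 100% = 20 µM radicicol positive controls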
# SKKanGAS inh: inhibitors of SKKanGAS S. pyogenes growth in kanamycin (SK-promoter or general growth effect); inhibition, % at 7.5 µM; AID 1662; hit rate 1.3% among 300,000; BacTiter-Glo, 6 h;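 active means mean replicate score, as percent of positive control median, at least 50; inconclusive means mean below 50 but one replicate at or above 50; inactive means mean and every replicate below 50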;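 further: strain carries kanamycin resistance gene driven by streptokinase promoter and grows in 40 µg/ml kanamycin; loss of luminescence reflects streptokinase promoter inhibition or plain growth inhibition; 0% = median of DMSO wells and 100% = positive control at its reference dose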
# tim23-1 inh: growth inhibitors of tim23-1 mutant yeast; hit rate 1.3% among 330,000; inhibition, % at 20 µM; S. cerevisiae tim23-1 growth, BacTiter-Glo luminescence, 24 h; AID 463212;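 active means growth inhibition of the mutant yeast at or above 50%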;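 further: temperature-sensitive mutant grown at 25 °C; plate controls were DMSO-treated mutant yeast for no effect and medium wells lacking yeast for full effect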
# ATG4B inhibitor: inhibitors of human ATG4B cysteine protease; hit rate 0.51% among 340,000; ATG4B cleavage of LC3-PLA2, NBD-HPC fluorescence, 1 h; inhibition, % at 8.33 µM; in the data active means inhibition above about 40%
# Target sequence (Q9Y4P1 whole entry, looked up): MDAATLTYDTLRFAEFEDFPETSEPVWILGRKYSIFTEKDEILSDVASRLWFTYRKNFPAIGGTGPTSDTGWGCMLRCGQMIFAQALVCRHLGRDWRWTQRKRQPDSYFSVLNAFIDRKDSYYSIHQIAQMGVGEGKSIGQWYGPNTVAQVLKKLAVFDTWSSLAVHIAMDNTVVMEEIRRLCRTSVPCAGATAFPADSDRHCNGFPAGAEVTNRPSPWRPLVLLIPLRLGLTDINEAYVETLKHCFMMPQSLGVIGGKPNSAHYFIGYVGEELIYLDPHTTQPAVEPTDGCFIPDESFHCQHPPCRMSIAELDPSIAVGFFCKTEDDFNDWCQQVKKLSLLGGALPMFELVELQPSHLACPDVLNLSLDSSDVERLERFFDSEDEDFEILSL
# TIM10 inh: TIM10 yeast growth inhibition; S. cerevisiae TIM10 strain growth, BacTiter-Glo luminescence, 24 h; inhibition, % at 10 µM; hit rate 1.4% among 330,000;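 active means inhibition of 40% or more at the single tested concentration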;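 further: wild-type TIM10 isogenic control strain grown at permissive 25 °C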
# tim10-1 confirm: tim10-1 yeast growth inhibition, confirmed; shares compounds with tim10-1 inh; S. cerevisiae tim10-1 ts strain growth, BacTiter-Glo, 24 h; inhibition, % at 20 µM; hit rate 56% among 7,400;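 active means inhibition of yeast growth at or above a set limit in either of two repeat tests at 20 µM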;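 further: tim10-1 mutant grown at permissive 25 °C to find synthetic lethal compounds; 0% = DMSO yeast wells and 100% = medium wells without yeast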
# TIM10 conf: TIM10 yeast growth inhibition, confirmed; shares compounds with TIM10 inh; S. cerevisiae tim10 strain growth, BacTiter-Glo luminescence, 24 h; inhibition, % at 10 µM; hit rate 63% among 4,600;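 active means inhibition of yeast growth at or above a set limit in either of two replicates at 10 µM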;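 further: this counterscreen used the strain with wild-type TIM10; 0% = yeast with DMSO and 100% = medium wells lacking yeast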
# tim23-1 conf: tim23-1 yeast growth inhibition, confirmed; shares compounds with tim23-1 inh; S. cerevisiae tim23-1 growth, BacTiter-Glo luminescence, 24 h; inhibition, % at 20 µM; hit rate 83% among 4,400; AID 463218;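 active means inhibition above about 39% in either of two replicate wells at 20 µM, limit read from the data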;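 further: temperature-sensitive tim23-1 mutant grown at 25 °C; 0% = DMSO wells with yeast and 100% = medium wells without yeast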
# * marks the source's active call; other numbers are inactive results; i = inactive; ? = inconclusive; . = no result given.
SMILES,tim10-1 inh,PfHsp90 yeast 2,SKKanGAS inh,tim23-1 inh,ATG4B inhibitor,TIM10 inh,tim10-1 confirm,TIM10 conf,tim23-1 conf
CN(C)CCNc1nc2sc3c(c2c(=O)n1CCc1ccccc1)CCCCC3,2.9,-5.5,20.8,-18.6,-3.8,37.9,.,.,.
N#C/C(=C\c1cccc(Br)c1)C(=O)N1CCCCC1,70.3*,-122.0,-5.7,81.2*,5.9,63.4*,67.8*,73.5*,72.6*
CCC(=O)c1ccc(N2CCCC2)c(F)c1,6.1,23.3,-5.4,7.7,3.7,8.3,.,.,.
Cc1ccc(-n2nnnc2SCC(=O)N2CCc3ccccc3C2)cc1,45.9*,13.7,-3.7,54.3*,36.0,40.7*,41.2*,33.5*,41.1*
O=C1C(c2ccccc2)=[N+]([O-])c2ccccc21,57.6*,12.2,-2.4,61.4*,-17.4,54.8*,47.5*,52.7*,-59.0
CCOC(=O)C1=C(C)NC(C)=C(C(=O)OC)C1c1cccc(Cl)c1Cl (stereo not given),35.4,4.6,-7.7,48.8,-12.1,17.3,.,.,.
COc1ccc(SN=C2C(C)=CC(=O)C=C2C)cc1,70.9*,91.2*,-0.6,75.0*,-3.7,91.3*,73.0*,96.4*,74.5*
COc1ccccc1C/C(N)=N/OC(=O)COc1ccc2ccccc2c1,47.9*,14.7,14.8,52.5*,11.2,55.0*,64.3*,43.0*,77.0*
CCOC(=O)C1CCN(C(=O)c2ccc(OCC(=O)Nc3cccc(C(F)(F)F)c3)cc2)CC1,56.3*,8.0,28.7,54.2*,-10.7,54.1*,56.3*,53.4*,53.4*
COc1ccc(-n2cccc2C=O)cc1,-4.0,-26.4,0.2,-4.8,2.9,-4.9,.,.,.
COc1ccc(S(=O)(=O)Cc2ccc(C(=O)NCCCN(C)c3ccccc3)o2)cc1,16.3,1.8,-1.5,7.9,-8.4,9.5,.,.,.
O=C(Nc1ccc([N+](=O)[O-])cn1)c1cc(-c2cccc(Br)c2)nc2ccccc12,6.3,-14.4,5.1,7.7,-5.2,7.7,.,.,.
FC(F)(F)c1cccc(Oc2nc(-c3ccccc3)nnc2C(F)(F)F)c1,53.8*,.,3.9,55.1*,1.8,46.2*,47.9*,38.1*,46.2*
Cn1nnnc1N=N/C(=N/Nc1ccccc1)c1ccccc1,54.5*,96.8*,14.9,74.6*,-4.8,68.9*,26.0,69.6*,60.3*
COc1ccccc1CNC(=O)/C(C#N)=C/c1ccc(OC)c(OC)c1OC,46.0*,13.1,-8.9,53.5*,-10.8,23.5,44.9*,.,-22.6
NS(=O)(=O)c1ccc(CCNC(=O)c2ccc(=O)[nH]c2)cc1,23.7,-0.3,-8.8,10.6,-0.8,5.9,.,.,.
Cc1cccc(/C(N)=N/OC(=O)c2ccoc2C)c1,44.0*,-47.6,-5.9,67.3*,19.1,55.4*,55.0*,39.2*,49.9*
COc1ccc2[nH]c(C(=O)N/N=C/c3ccccc3OC)cc2c1,12.8,0.2,-3.9,41.5,-18.2,-0.9,.,.,.
Cc1ccccc1-c1n[nH]c(=S)o1,11.4,-7.2,0.8,9.7,-1.2,-7.4,.,.,.
CCCCCn1c(=NC(=O)c2ccco2)c(C(=O)OCC)cc2c(=O)n3ccccc3nc21,8.4,-24.9,21.4,22.3,-8.8,9.2,.,.,.
CC(=O)Oc1ccc2c(c1)Oc1cc(OC(C)=O)ccc1C21OC(=O)c2ccccc21,29.9,1.4,.,34.0,i,30.6,.,.,.
c1ccc(-c2noc(-c3ccc4c(c3)OCO4)n2)nc1,49.5*,68.9,76.4*,51.5*,11.8,34.3,39.9*,.,59.8*
COc1ccc(-c2csc(NC(=O)c3ccccc3F)c2C(=O)O)cc1,80.8*,28.5,16.0,85.4*,14.2,75.2*,74.8*,72.1*,85.9*
O=C(NCCc1ccc(F)cc1)c1ccc(S(=O)(=O)N2CCCC2)cc1,19.9,6.6,.,36.2,-9.0,22.0,.,.,.
O=C(OCc1nnc(-c2ccccc2)o1)c1ccc([N+](=O)[O-])o1,78.2*,.,-8.4,80.0*,0.1,-36.1,58.8*,.,84.0*
SMILES,tim10-1 inh,PfHsp90 yeast 2,SKKanGAS inh,tim23-1 inh,ATG4B inhibitor,TIM10 inh,tim10-1 confirm,TIM10 conf,tim23-1 conf
CCCc1nnc(NC(=O)CC(C)c2ccccc2)s1 (stereo not given),0.8,-15.5,-1.0,17.3,11.6,-10.7,.,.,.
Oc1c(Br)cc(C2N=C(c3ccccc3)NO2)cc1Br (stereo not given),43.7*,-3.5,17.9,67.2*,8.9,33.4,57.6*,.,68.4*
CC(=O)c1ccc(NC(=S)N2c3ccccc3CC2C)cc1 (stereo not given),-19.0,5.7,4.4,24.8,-7.7,9.9,.,.,.
O=[N+]([O-])c1ccc(NC(=S)NCCc2ccccc2)cc1,67.1*,-6.1,4.9,52.5*,-9.0,58.9*,56.8*,51.8*,68.9*
Cc1ccc(-c2nc3ncccc3o2)cc1NC(=O)c1ccc([N+](=O)[O-])o1,73.8*,-30.8,32.2,84.5*,-7.7,83.2*,81.6*,85.3*,5.7
CCOC(=O)c1ccc(NC(=O)c2ccccc2)cc1,13.2,-0.8,-0.5,15.0,-17.3,18.0,.,.,.
COCCC(=O)N1CCCC(N2CCN(c3ccc(F)cc3)CC2)C1 (stereo not given),-13.1,2.8,-0.5,-7.4,2.5,-2.4,.,.,.
CCN1CCN(CCCNC(=O)Cn2cc3c(n2)CCCC3)CC1,0.9,-0.9,-0.9,-9.2,-1.1,3.3,.,.,.
O=C(NC1CC1)C1CCN(S(=O)(=O)c2ccc(Cl)cc2)CC1,1.5,6.0,0.2,4.8,1.9,-11.1,.,.,.
Cc1nnc(NC(=O)CSc2ccc([N+](=O)[O-])cn2)s1,-4.0,4.3,-20.1,-1.4,-7.6,-6.0,.,.,.
COC(=O)c1[nH]c2ccccc2c1NC(=O)C(C)N1CCOCC1 (stereo not given),-7.0,2.7,-2.6,-4.5,-6.2,-0.8,.,.,.
Cc1ccc(S(=O)(=O)N2CCCC2CNC(=O)C(=O)Nc2ccccc2)cc1 (stereo not given),27.2,.,-4.0,31.1,9.7,1.0,.,.,.
CCCCCCCCCn1c2c(c(=N)c3c1CCC3)CCCC2,51.5*,0.1,3.5,79.9*,9.4,51.0*,55.9*,46.2*,83.2*
N/C(=N\OC(=O)c1cc(-c2ccccc2)nc2ccccc12)c1ccccn1,54.3*,7.9,15.9,81.3*,1.3,84.2*,30.9*,88.8*,63.4*
O=C(/C=C/c1ccc(F)cc1)c1cc(Br)ccc1O,45.1*,1.3,-13.1,50.2*,0.3,52.9*,71.0*,70.0*,22.4
C=C(C)C(=O)OC1(C(F)(F)F)Oc2cc(C)ccc2NC1=O (stereo not given),55.9*,.,-4.6,65.8*,-2.5,47.7*,52.2*,41.4*,77.8*
C=CCNC(=O)/C(C#N)=C/c1ccccc1[N+](=O)[O-],45.7*,-6.4,-0.5,55.7*,8.3,49.6*,47.8*,24.9,45.6*
